PubChem BioAssay (NCATS)
“And” between values parts separate entries of the source, which are not always exact repeats. Equal values may be shown once. Records with an inconclusive call do not appear. Some structures have more than one record in an assay (separate samples or runs), and their calls can disagree. The source made the active and inactive calls. Calls come from the whole dose curve; as a rule, active = well fitted curve in the direction sought with a large enough effect; inconclusive = small, poorly fitted or top-dose-only effect, or another doubt; inactive = no such curve, though single readings can be large; an effect the other way counts as inactive or inconclusive.

Target: Cytochrome P450 2C9 (Homo sapiens) (UniProt P11712)
Experiment: qHTS Assay for Inhibitors and Substrates of Cytochrome P450 2C9 (AID 883); note: nearly all actives have a fitted effect of over 60% in size; note: potency is the fitted concentration of half-maximal effect; for activity change, negative = inhibition: % is set by controls: 0 for no effect and ±100 for the full control effect
Conditions: recombinant CYP2C9, luciferin-H luminescence, 60 min; series mostly up to 11.4 µM
Outline: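 Luminescent read-out of deoxyluciferin hydroxylation, normalized to 57uM sulphaphenazole (AC100). Reaction: 10nM enzyme, 100uM Luciferin-H (equal to KM), 25mM KPO4, 10 min compound preincubation, then 60 min with NADPH regeneration, both at 37C.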

Cytochrome P450 2C9 (Homo sapiens), sequence (P11712 whole entry, looked up): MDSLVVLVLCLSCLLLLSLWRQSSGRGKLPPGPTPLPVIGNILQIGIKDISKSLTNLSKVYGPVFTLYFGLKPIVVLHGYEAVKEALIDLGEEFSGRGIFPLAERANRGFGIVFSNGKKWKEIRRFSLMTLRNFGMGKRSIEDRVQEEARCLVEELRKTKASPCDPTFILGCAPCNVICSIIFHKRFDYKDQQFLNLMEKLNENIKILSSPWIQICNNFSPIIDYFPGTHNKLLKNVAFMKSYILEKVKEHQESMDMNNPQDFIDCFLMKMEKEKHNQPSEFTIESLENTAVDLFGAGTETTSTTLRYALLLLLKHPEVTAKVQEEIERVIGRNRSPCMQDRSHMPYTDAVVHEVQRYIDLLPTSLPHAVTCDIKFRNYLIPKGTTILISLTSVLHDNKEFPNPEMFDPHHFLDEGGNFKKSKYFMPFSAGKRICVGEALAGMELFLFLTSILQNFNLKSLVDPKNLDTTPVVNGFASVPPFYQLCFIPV

Question: Which Potency does the source give for `C/C(CCN1CCCCc2nc(C)c(C)cc21)=N\O[C@@H](C)c1cc(-c2c(C)cc(C)cc2C)no1` here?
Answer: The Potency was 2.51 µM (active).

Question: For `COc1ccc(-c2ccc3c(n2)CCCN3C[C@H](O)CN2CCCc3nc(C)c(C)cc32)cc1`, which Potency is on record?
Answer: The Potency was 3.98 µM (active).

Question: With `C=CC[C@@H]1C=C[C@H](O/N=C2\c3cc(OC)ccc3O[C@H](c3cccc(OC)c3)[C@H]2O)[C@H](CO)O1` as the molecule, how does the Potency read?
Answer: The Potency was 0.398 µM (active).

Question: With `CC(=O)c1ccc(C2C=CC(Oc3ccc(-c4ccccc4)cc3)C(CO)O2)cc1` (stereo not given) as the molecule, how does the Potency read?
Answer: The Potency was 3.98 µM (active).

Question: How did the Potency turn out when `CC(=O)OC[C@@H]1O[C@@H](O/N=C2/C[C@@H](O)[C@@H](O)[C@@H]3[C@@H]4C(=O)N(C(C)(C)C)C(=O)[C@H]4CC[C@@H]23)[C@H](OC(C)=O)[C@H](OC(C)=O)[C@@H]1OC(C)=O` was run?
Answer: The Potency was “inactive”.

Question: Which Potency does the source give for `COc1cccc([C@H]2Oc3ccc(OC)cc3/C(=N\O[C@@H](C)c3cn([C@H](CO)Cc4ccccc4)nn3)[C@@H]2O)c1` here?
Answer: Its Potency is 1.58 µM (active).

Question: For `COc1ccc(C#CC2C=CC(OC(C)=O)C(COC(C)=O)O2)cc1` (stereo not given), which Potency is on record?
Answer: The Potency was “inactive”.

Question: For `C=C(C)C(O)C(CC/C=C(\C)C(=O)OCC)OC` (stereo not given), which Potency is on record?
Answer: Its Potency is “inactive”.

Question: Which Potency does the source give for `COc1ccc(OC[C@@H](CO)OC)cc1` here?
Answer: The Potency was “inactive”.

Question: Which Potency does the source give for `CC(=O)OCC1OC(c2cc(C)cc(C)c2)C=CC1OC(C)=O` (stereo not given) here?
Answer: Its Potency is “inactive”.

Question: How did the Potency turn out when `COc1ccc(O[C@H]2C=C[C@@H](c3ccccc3)O[C@H]2COC(=O)CC/C(C)=N\O[C@@H](C)c2cn([C@H](CO)Cc3ccccc3)nn2)cc1` was run?
Answer: The Potency was 1.26 µM (active).

Question: For `C=C(C)C(=O)OCC1CN2C(CCC(C)C2c2ccc(Br)cc2)C(=O)O1` (stereo not given), which Potency is on record?
Answer: The Potency was “inactive”.

Question: With `CCCCCCCC#Cc1ccccc1/C=N/S(=O)c1ccc(C)cc1` (stereo not given) as the molecule, how does the Potency read?
Answer: Its Potency is “inactive”.

Question: With `CC1CCC2C(=O)OC(CN=[N+]=[N-])CN2C1c1ccc(Br)cc1` (stereo not given) as the molecule, how does the Potency read?
Answer: Its Potency is “inactive and 1 µM (active)”.

Question: With `COC(=O)NC(/C(C(=O)OC)=C(\C)NCc1ccccc1)c1cccc(C)c1` (stereo not given) as the molecule, how does the Potency read?
Answer: The Potency was “inactive”.

Question: How did the Potency turn out when `CC(=O)OC[C@@H]1O[C@@H](O/N=C2/C[C@@H](O)[C@@H](O)[C@@H]3[C@@H]4C(=O)N(C5CCCCC5)C(=O)[C@H]4CC[C@@H]23)[C@H](OC(C)=O)[C@H](OC(C)=O)[C@@H]1OC(C)=O` was run?
Answer: The Potency was “inactive”.

Question: `CC(C)CO/N=C1/[C@H]2O[C@@H]2[C@@H](O)[C@H]2[C@H]1CCn1c(=O)n(-c3ccccc3)c(=O)n12` was tested. Which Potency did it give?
Answer: The Potency was “inactive”.

Question: With `C[C@H]1CC[C@H]2C(=O)N[C@H](Cc3ccccc3)C(=O)N2[C@@H]1c1ccccc1` as the molecule, how does the Potency read?
Answer: The Potency was “inactive”.

Question: `COC(=O)NC(/C(C(=O)OC)=C(\C)NCc1ccccc1)c1cccc(F)c1` (stereo not given) was tested. Which Potency did it give?
Answer: Its Potency is “inactive”.

Question: `C=CCCC/C=C(/C)C(OCc1ccc(OC)cc1)C(CC/C=C(\C)C(N)=O)OC` (stereo not given) was tested. Which Potency did it give?
Answer: The Potency was “inactive”.

Question: With `CCOC(=O)N/N=C1/C[C@@H](O)[C@@H](O)[C@@H]2[C@@H]3C(=O)N(c4cccc(Oc5ccccc5)c4)C(=O)[C@H]3CC[C@@H]12` as the molecule, how does the Potency read?
Answer: Its Potency is “inactive”.

Target: Cytochrome P450 3A4 (Homo sapiens) (UniProt P08684)
Experiment: qHTS Assay for Inhibitors and Substrates of Cytochrome P450 3A4 (AID 884); note: nearly all actives have a fitted effect of over 50% in size; note: potency is the fitted concentration of half-maximal effect; for activity change, negative = inhibition: % is set by controls: 0 for no effect and ±100 for the full control effect
Conditions: recombinant CYP3A4, Luciferin-PPXE luminescence; series mostly up to 57.1 µM
Outline: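 20 nM human CYP3A4 with 25 uM Luciferin-PPXE (at KM) in 200 mM KPO4, preincubated 10 min with compound; NADPH regeneration started a 60 min RT reaction. Luciferin detected by luminescence, normalized to 57 uM ketoconazole as full inhibition.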

Cytochrome P450 3A4 (Homo sapiens), sequence (P08684 whole entry, looked up): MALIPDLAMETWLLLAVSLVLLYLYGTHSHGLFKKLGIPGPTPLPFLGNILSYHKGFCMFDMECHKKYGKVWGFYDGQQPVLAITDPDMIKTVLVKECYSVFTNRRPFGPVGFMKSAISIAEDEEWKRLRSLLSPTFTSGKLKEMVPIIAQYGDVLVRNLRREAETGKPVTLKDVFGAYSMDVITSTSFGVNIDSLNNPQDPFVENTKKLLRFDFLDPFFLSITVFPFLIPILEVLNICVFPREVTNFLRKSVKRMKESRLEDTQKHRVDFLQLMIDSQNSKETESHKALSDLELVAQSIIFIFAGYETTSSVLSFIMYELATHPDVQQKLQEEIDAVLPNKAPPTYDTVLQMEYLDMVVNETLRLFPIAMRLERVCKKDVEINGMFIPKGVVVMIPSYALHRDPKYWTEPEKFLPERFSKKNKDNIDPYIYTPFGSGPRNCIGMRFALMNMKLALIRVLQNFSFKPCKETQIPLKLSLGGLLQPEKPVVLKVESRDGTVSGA

Question: How did the Potency turn out when `C/C(CCN1CCCCc2nc(C)c(C)cc21)=N\O[C@@H](C)c1cc(-c2c(C)cc(C)cc2C)no1` was run?
Answer: The Potency was 3.98 µM (active).

Question: For `CC(=O)c1ccc(C2C=CC(Oc3ccc(-c4ccccc4)cc3)C(CO)O2)cc1` (stereo not given), which activity change, negative = inhibition is on record?
Answer: Its activity change, negative = inhibition is 0.0168% [at 11.4 µM] (inactive).

Question: Which Potency does the source give for `COc1cccc([C@H]2Oc3ccc(OC)cc3/C(=N\O[C@@H](C)c3cn([C@H](CO)Cc4ccccc4)nn3)[C@@H]2O)c1` here?
Answer: The Potency was 3.16 µM (active) and 3.98 µM (active).

Question: With `COc1ccc(C#CC2C=CC(OC(C)=O)C(COC(C)=O)O2)cc1` (stereo not given) as the molecule, how does the activity change, negative = inhibition read?
Answer: Its activity change, negative = inhibition is -3.53% [at 11.4 µM] (inactive).

Question: And the Potency?
Answer: The Potency was 2.51 µM (active).

Question: `C=C(C)C(O)C(CC/C=C(\C)C(=O)OCC)OC` (stereo not given) was tested. Which activity change, negative = inhibition did it give?
Answer: The activity change, negative = inhibition was -25.2% [at 11.4 µM] (inactive).

Question: `CC(=O)OCC1OC(c2cc(C)cc(C)c2)C=CC1OC(C)=O` (stereo not given) was tested. Which Potency did it give?
Answer: The Potency was 3.16 µM (active).

Question: `COc1ccc(O[C@H]2C=C[C@@H](c3ccccc3)O[C@H]2COC(=O)CC/C(C)=N\O[C@@H](C)c2cn([C@H](CO)Cc3ccccc3)nn2)cc1` was tested. Which Potency did it give?
Answer: The Potency was 3.98 µM (active) and 5.01 µM (active).

Question: What does the source list for `C=C(C)C(=O)OCC1CN2C(CCC(C)C2c2ccc(Br)cc2)C(=O)O1` (stereo not given)?
Answer: Potency: 3.16 µM (active); activity change, negative = inhibition: -21.6% [at 11.4 µM] (inactive)

Question: Which Potency does the source give for `CCCCCCCC#Cc1ccccc1/C=N/S(=O)c1ccc(C)cc1` (stereo not given) here?
Answer: Its Potency is 3.98 µM (active).

Question: For `COC(=O)NC(/C(C(=O)OC)=C(\C)NCc1ccccc1)c1cccc(C)c1` (stereo not given), which activity change, negative = inhibition is on record?
Answer: Its activity change, negative = inhibition is -22.4% [at 11.4 µM] (inactive).

Question: `C[C@H]1CC[C@H]2C(=O)N[C@H](Cc3ccccc3)C(=O)N2[C@@H]1c1ccccc1` was tested. Which Potency did it give?
Answer: Its Potency is 2.51 µM (active).

Question: With `COC(=O)NC(/C(C(=O)OC)=C(\C)NCc1ccccc1)c1cccc(F)c1` (stereo not given) as the molecule, how does the activity change, negative = inhibition read?
Answer: Its activity change, negative = inhibition is -19.8% [at 11.4 µM] (inactive).

Question: With `C=CCCC/C=C(/C)C(OCc1ccc(OC)cc1)C(CC/C=C(\C)C(N)=O)OC` (stereo not given) as the molecule, how does the Potency read?
Answer: The Potency was 3.98 µM (active).

Target: Cytochrome P450 3A4 (Homo sapiens) (UniProt P08684)
Experiment: qHTS Assay for Activators of Cytochrome P450 3A4 (AID 885); note: nearly all actives have a fitted effect of over 65% in size
Conditions: recombinant CYP3A4, Luciferin-PPXE luminescence, 60 min; series mostly up to 57.1 µM
Outline: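 20nM CYP3A4 + 25uM Luciferin-PPXE (=KM), 200mM KPO4; cpd 10 min RT; NADPH regen, 60 min RT; stop w/ detection buffer, 20 min; luminescence. Normalized to 57 uM ketoconazole.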

Question: For `C/C(CCN1CCCCc2nc(C)c(C)cc21)=N\O[C@@H](C)c1cc(-c2c(C)cc(C)cc2C)no1`, which activity change, positive = activation is on record?
Answer: The activity change, positive = activation was -65.9% [at 11.4 µM] (inactive).

Question: For `COc1cccc([C@H]2Oc3ccc(OC)cc3/C(=N\O[C@@H](C)c3cn([C@H](CO)Cc4ccccc4)nn3)[C@@H]2O)c1`, which activity change, positive = activation is on record?
Answer: The activity change, positive = activation was -102% [at 11.4 µM] (inactive) and -98.9% [at 11.4 µM] (inactive).

Question: `COc1ccc(C#CC2C=CC(OC(C)=O)C(COC(C)=O)O2)cc1` (stereo not given) was tested. Which activity change, positive = activation did it give?
Answer: The activity change, positive = activation was -88.8% [at 11.4 µM] (inactive).

Question: How did the activity change, positive = activation turn out when `CC(=O)OCC1OC(c2cc(C)cc(C)c2)C=CC1OC(C)=O` (stereo not given) was run?
Answer: The activity change, positive = activation was -86.4% [at 11.4 µM] (inactive).

Question: Which activity change, positive = activation does the source give for `COc1ccc(O[C@H]2C=C[C@@H](c3ccccc3)O[C@H]2COC(=O)CC/C(C)=N\O[C@@H](C)c2cn([C@H](CO)Cc3ccccc3)nn2)cc1` here?
Answer: Its activity change, positive = activation is -87.6% [at 11.4 µM] (inactive) and -97.7% [at 11.4 µM] (inactive).

Question: Which activity change, positive = activation does the source give for `C=C(C)C(=O)OCC1CN2C(CCC(C)C2c2ccc(Br)cc2)C(=O)O1` (stereo not given) here?
Answer: Its activity change, positive = activation is -55% [at 11.4 µM] (inactive) and -73.8% [at 11.4 µM] (inactive).

Question: `CCCCCCCC#Cc1ccccc1/C=N/S(=O)c1ccc(C)cc1` (stereo not given) was tested. Which activity change, positive = activation did it give?
Answer: The activity change, positive = activation was -65.3% [at 11.4 µM] (inactive).

Question: For `C[C@H]1CC[C@H]2C(=O)N[C@H](Cc3ccccc3)C(=O)N2[C@@H]1c1ccccc1`, which activity change, positive = activation is on record?
Answer: Its activity change, positive = activation is -99.1% [at 11.4 µM] (inactive).

Question: `C=CCCC/C=C(/C)C(OCc1ccc(OC)cc1)C(CC/C=C(\C)C(N)=O)OC` (stereo not given) was tested. Which activity change, positive = activation did it give?
Answer: Its activity change, positive = activation is -96.8% [at 11.4 µM] (inactive).
